# Results filed as inconclusive are left out. Entries that show only a call come without a potency. Calls of active or inactive are those of the source. Calls come from the whole dose curve.
# Target: Peroxisome proliferator-activated receptor gamma (Homo sapiens) (UniProt P37231)
# Assay: qHTS assay to identify small molecule antagonists of the peroxisome proliferator-activated receptor gamma (PPARg) signaling pathway (AID 743191); note: nearly all actives have a fitted effect of over 30% in size
# Conditions: HEK293H PPARg-UAS-bla, beta-lactamase ratio, antagonist, 17 h; series mostly up to 62.6 µM
# Excerpt: U.S. Tox21 Program National Center for Advancing Translational Sciences [NCATS] NIH Chemical Genomics Center [NCGC] U.S. Environmental Protection Agency [EPA] National Institutes of Environmental Health Sciences [NIEHS] National Toxicology Program [NTP] U.S. Food and Drug Administration [FDA] Tox21 Assay Overview: The peroxisome proliferator-activated receptors (PPARs) are lipid-activated transcription factors of the nuclear receptor superfamily with three distinct subtypes namely PPAR alpha, PPAR delta (also called PPAR beta) and PPAR gamma (PPARg). All these subtypes heterodimerize with Retinoid X receptor (RXR) and these heterodimers regulate transcription of various genes. PPAR-gamma receptor (glitazone receptor) is involved in the regulation of glucose and lipid metabolism. To identify the compounds that inhibit PPAR-gamma signaling, GeneBLAzer PPAR gamma UAS-bla HEK293H cell line (Invitrogen, Carlsbad, CA, USA) containing a beta-lactamase reporter gene under control of an Upstream Activator Sequence (UAS) was used to screen the Tox21 compound library.
# Tox21 Assay Protocol Summary: PPARg-bla cells were dispensed at 3000 cells/6uL/well in 1536-well black wall/clear bottom plates using a Multidrop Combi (Thermo Fisher Scientific, Waltham, MA) dispenser. After the assay plates were incubated at 37C and 5% CO2 for 5 h, 23 nL of compounds dissolved in DMSO, positive controls or DMSO only was transferred to the assay plate by a Pintool station (Kalypsys, San Diego, CA). The assay plates were incubated at 37C for 17 h. After 1 uL of LiveBLAzerTM B/G FRET substrate was added using a Bioraptr Flying Reagent Dispenser (FRD) workstation (Beckman Coulter, Indianapolis, IN, USA), the plates were incubated at room temperature for 1 h, and fluorescence intensity was measured by an Envision plate reader (PerkinElmer, Shelton, CT).
# Potency is the fitted concentration of half-maximal effect.
# Sequence of Peroxisome proliferator-activated receptor gamma (Homo sapiens) (P37231 whole entry, looked up): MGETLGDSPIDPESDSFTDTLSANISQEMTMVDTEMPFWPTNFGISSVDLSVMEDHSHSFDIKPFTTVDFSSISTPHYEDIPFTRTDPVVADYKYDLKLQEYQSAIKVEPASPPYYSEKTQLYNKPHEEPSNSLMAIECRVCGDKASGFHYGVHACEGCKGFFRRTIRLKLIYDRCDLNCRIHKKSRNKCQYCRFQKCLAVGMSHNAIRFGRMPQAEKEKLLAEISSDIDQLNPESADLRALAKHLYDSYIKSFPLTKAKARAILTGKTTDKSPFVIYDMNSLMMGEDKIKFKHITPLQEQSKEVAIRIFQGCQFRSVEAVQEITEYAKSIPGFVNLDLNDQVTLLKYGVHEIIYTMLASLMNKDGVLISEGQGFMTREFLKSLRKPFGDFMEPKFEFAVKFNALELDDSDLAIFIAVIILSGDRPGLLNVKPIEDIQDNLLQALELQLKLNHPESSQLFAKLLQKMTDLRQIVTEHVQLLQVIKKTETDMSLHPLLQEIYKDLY
SMILES,Potency,"ratio activity, negative = inhibition"
OCCN1CCN(CCO)CC1,inactive,–
Cc1nc(N)nc(N)c1-c1ccc(Cl)c(Cl)c1,1.88 µM (active),–
CCOC(=O)COc1ccc2c(c1)CC(NCC(O)c1cccc(Cl)c1)CC2 (stereo not given),inactive,–
C[C@]12C(=O)OC(=O)[C@H]1[C@H]1C=C[C@@H]2C1,inactive,–
CN1CCN(C2=Nc3cc(F)ccc3Cc3ccccc32)CC1,inactive,–
Clc1cccc(-c2cc(Cl)cc(Cl)c2)c1,inactive,–
O=C(CCCl)NCc1ccccc1,inactive,–
FC(F)(F)c1ccccc1,inactive,–
C/C(=N\O)[C@@H](C)NCC(C)(C)CN[C@H](C)/C(C)=N/O,inactive,–
C=CCCC=C,inactive,–
COC(=O)C(C)O (stereo not given),inactive,–
CCCCCCCCCC#N,inactive,–
CCC1(C)NC(=O)NC1=O (stereo not given),inactive,–
O=Cc1ccc(O)c(O)c1O,inactive,–
C[C@@H](N)C(=O)O,inactive,–
COC(=O)/C=C(/C)N,inactive,–
Cc1cc2c(s1)Nc1ccccc1N=C2N1CCN(C)CC1,inactive,–
CC(=O)Nc1ccc(C)c(Cl)c1,inactive,–
CCCOCCC,inactive,–
CCCCCCCCc1ccc(S(=O)(=O)O)cc1,43.3 µM (active),–

SMILES,Potency,"ratio activity, negative = inhibition"
O=c1[nH]cnc2c1ncn2[C@@H]1O[C@H](CO)[C@@H](O)[C@H]1O,inactive,–
CCCCNCCCC,inactive,–
NC(Cc1ccc(F)cc1)C(=O)O (stereo not given),–,6.5% [at 5.95 µM] (inactive)
O=C(Cl)c1cccc([N+](=O)[O-])c1,inactive,–
COC(=O)c1ccc(OC)cc1,inactive,–
CCCCOc1cc(C(=O)NCCN(CC)CC)c2ccccc2n1,inactive,–
FC(F)(F)C(Cl)(Cl)Cl,inactive,–
CC(C)C(=O)OCC(C)(C)C(O)C(C)C (stereo not given),inactive,–
CC(=O)OC1C2(C)CCC(C2)C1(C)C (stereo not given),inactive,–
Cc1cc(S(=O)(=O)O)c(N)cc1Cl,inactive,–
O=C(O)c1cccc(Cl)c1Cl,inactive,–
CC1CN(c2ccccc2)NC1=O (stereo not given),inactive,–
NC(=O)NS(=O)(=O)c1ccc(Cl)cc1,inactive,–
CCCCc1ccc2nc(NC(=O)OC)[nH]c2c1,inactive,–
CN1[C@@H]2CC[C@H]1CC(OC(=O)c1c[nH]c3ccccc13)C2 (stereo not given in full),inactive,–
CCCCC1CCC(=O)O1 (stereo not given),inactive,–
CN1CCN(N)CC1,inactive,–
CC1=C(O)C(=O)OC1C (stereo not given),inactive,–
C1CSCCS1,inactive,–
Cc1onc(-c2ccccc2)c1C(=O)Cl,inactive,–

# — PubChem BioAssay (Tox21)
